Columns and labels:
Test in all cases: log2 ratio of Biotin-Ahx-Ub-VS probe labelling (fragment/DMSO); higher = less target engagement (more negative = stronger competition), active = hit call of the paper (q ≤ 0.05, log2 ratio ≤ -1)
Settings in all cases: compound concentration: 200 uM; treatment time: 3 h
USP34 = USP34 (UniProt Q70CQ2)
Outline: (§1)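 HEK293T lysate in Tris/CHAPS/IGEPAL buffer with protease inhibitors (495 µg per sample) was given fragment at 200 µM or vehicle for 3 h, in triplicate. It then received Biotin-Ahx-Ub-VS at 0.5 µM final for 1 h. Labelled DUBs were NeutrAvidin-enriched, digested with LysC and trypsin, and run by diaPASEF LC-MS/MS. Values are average log2 fragment/vehicle ratios by unpaired t-test on global-median-normalised Spectronaut quantities of proteins with ≥2 unique peptides.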

USP36 = target: T1, USP36 (UniProt Q9P275)
T1 sequence (whole entry): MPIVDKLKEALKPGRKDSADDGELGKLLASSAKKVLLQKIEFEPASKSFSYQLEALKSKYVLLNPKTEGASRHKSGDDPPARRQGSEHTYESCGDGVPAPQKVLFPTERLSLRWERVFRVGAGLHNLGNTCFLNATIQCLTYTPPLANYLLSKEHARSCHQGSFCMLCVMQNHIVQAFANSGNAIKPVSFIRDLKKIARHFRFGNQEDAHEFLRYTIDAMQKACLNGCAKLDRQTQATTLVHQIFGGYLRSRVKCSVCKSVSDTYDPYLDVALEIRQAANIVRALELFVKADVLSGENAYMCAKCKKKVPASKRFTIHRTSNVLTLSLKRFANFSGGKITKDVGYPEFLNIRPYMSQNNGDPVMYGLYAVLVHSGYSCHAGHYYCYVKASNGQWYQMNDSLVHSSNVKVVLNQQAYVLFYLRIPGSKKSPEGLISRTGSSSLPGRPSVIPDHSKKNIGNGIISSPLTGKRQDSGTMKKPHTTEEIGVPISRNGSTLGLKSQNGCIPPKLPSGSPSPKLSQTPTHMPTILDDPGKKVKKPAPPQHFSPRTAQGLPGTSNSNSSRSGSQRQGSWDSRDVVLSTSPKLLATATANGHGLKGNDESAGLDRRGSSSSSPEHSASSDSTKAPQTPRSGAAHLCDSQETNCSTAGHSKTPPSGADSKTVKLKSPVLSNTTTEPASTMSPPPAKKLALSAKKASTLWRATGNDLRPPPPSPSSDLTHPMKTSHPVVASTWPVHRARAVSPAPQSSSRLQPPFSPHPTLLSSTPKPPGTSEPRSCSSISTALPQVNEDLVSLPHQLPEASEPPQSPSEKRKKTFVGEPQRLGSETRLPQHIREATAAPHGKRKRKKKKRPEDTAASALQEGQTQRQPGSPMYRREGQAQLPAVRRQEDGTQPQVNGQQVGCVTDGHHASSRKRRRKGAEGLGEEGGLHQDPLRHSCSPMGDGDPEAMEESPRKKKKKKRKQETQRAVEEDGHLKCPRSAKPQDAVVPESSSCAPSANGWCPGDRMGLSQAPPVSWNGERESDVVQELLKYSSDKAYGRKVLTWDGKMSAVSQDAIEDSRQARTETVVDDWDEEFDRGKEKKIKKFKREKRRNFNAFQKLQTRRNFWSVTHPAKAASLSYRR
Outline: as §1

USP38 = target: T2, USP38 (UniProt Q8NB14)
T2 sequence (whole entry): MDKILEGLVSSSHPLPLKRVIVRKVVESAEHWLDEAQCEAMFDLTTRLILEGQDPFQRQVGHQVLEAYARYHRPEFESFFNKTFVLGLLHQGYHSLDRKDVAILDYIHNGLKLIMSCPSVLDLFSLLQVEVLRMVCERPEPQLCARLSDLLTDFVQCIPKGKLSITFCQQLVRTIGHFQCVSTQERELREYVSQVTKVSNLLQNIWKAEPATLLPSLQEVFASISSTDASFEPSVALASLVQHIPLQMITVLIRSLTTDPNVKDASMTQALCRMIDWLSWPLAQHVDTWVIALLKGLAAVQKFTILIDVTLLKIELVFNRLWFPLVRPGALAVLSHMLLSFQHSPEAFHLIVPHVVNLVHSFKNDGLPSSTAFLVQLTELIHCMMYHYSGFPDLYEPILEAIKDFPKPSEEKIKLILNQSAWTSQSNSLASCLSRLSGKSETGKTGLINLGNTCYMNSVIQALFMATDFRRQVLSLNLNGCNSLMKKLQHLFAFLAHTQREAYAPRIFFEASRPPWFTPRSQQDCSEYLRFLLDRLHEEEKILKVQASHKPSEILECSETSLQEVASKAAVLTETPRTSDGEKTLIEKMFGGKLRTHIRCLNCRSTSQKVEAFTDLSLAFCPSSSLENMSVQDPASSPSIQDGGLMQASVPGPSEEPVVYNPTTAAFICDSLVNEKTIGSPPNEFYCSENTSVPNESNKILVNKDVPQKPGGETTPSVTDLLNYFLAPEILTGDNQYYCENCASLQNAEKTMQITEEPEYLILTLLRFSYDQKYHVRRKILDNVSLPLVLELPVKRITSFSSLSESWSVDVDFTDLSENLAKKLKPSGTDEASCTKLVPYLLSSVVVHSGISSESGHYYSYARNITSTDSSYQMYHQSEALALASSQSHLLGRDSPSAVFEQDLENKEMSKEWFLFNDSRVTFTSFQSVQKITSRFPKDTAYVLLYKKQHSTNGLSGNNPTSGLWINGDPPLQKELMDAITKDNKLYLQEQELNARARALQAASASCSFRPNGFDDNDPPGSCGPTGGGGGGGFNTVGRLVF
Outline: as §1

USP39 = target: T3, USP39 (UniProt Q53GS9)
T3 sequence (whole entry): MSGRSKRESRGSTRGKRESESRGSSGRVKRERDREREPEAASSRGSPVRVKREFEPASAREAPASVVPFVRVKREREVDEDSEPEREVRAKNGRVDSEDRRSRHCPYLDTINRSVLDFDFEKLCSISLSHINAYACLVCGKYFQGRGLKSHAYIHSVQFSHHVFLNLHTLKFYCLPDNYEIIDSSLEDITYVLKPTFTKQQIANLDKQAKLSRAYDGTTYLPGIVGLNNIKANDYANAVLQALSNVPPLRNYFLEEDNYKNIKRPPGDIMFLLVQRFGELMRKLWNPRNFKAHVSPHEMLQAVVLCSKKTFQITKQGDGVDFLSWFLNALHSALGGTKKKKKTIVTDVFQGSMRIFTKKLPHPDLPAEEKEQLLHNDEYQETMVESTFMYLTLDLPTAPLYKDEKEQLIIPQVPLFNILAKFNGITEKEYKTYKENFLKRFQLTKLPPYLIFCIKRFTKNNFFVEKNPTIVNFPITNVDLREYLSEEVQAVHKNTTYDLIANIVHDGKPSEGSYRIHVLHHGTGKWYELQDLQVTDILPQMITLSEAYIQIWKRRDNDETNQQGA
Outline: as §1

USP4 = target: T4, USP4 (UniProt Q13107)
T4 sequence (whole entry): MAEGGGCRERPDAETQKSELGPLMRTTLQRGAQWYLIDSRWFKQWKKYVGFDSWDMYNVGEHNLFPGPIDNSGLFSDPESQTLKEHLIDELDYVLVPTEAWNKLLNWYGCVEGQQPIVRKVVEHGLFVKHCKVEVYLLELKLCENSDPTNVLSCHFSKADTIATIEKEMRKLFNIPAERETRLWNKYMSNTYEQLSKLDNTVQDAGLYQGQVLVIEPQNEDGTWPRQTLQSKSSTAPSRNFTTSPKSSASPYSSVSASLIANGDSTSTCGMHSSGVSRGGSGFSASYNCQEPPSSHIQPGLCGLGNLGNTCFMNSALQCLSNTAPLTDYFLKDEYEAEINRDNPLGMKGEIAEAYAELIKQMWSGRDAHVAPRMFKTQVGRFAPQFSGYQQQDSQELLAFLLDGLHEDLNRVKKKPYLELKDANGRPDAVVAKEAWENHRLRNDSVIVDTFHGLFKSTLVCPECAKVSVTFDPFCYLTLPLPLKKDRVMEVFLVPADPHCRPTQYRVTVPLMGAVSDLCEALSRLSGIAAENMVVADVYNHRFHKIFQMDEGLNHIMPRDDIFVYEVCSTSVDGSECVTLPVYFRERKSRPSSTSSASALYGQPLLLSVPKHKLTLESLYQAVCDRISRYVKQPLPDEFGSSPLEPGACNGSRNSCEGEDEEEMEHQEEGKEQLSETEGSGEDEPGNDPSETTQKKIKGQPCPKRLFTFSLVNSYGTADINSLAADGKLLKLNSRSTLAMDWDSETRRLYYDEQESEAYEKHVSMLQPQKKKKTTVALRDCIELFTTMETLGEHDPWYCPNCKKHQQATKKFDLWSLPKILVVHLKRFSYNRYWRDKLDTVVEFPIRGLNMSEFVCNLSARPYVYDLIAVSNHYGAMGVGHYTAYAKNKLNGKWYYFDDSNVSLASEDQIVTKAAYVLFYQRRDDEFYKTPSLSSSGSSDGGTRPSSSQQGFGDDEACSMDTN
Outline: as §1

Measured: log2 ratio of Biotin-Ahx-Ub-VS probe labelling

Chain of USP34 (Q70CQ2 whole entry, the tested form may be a part): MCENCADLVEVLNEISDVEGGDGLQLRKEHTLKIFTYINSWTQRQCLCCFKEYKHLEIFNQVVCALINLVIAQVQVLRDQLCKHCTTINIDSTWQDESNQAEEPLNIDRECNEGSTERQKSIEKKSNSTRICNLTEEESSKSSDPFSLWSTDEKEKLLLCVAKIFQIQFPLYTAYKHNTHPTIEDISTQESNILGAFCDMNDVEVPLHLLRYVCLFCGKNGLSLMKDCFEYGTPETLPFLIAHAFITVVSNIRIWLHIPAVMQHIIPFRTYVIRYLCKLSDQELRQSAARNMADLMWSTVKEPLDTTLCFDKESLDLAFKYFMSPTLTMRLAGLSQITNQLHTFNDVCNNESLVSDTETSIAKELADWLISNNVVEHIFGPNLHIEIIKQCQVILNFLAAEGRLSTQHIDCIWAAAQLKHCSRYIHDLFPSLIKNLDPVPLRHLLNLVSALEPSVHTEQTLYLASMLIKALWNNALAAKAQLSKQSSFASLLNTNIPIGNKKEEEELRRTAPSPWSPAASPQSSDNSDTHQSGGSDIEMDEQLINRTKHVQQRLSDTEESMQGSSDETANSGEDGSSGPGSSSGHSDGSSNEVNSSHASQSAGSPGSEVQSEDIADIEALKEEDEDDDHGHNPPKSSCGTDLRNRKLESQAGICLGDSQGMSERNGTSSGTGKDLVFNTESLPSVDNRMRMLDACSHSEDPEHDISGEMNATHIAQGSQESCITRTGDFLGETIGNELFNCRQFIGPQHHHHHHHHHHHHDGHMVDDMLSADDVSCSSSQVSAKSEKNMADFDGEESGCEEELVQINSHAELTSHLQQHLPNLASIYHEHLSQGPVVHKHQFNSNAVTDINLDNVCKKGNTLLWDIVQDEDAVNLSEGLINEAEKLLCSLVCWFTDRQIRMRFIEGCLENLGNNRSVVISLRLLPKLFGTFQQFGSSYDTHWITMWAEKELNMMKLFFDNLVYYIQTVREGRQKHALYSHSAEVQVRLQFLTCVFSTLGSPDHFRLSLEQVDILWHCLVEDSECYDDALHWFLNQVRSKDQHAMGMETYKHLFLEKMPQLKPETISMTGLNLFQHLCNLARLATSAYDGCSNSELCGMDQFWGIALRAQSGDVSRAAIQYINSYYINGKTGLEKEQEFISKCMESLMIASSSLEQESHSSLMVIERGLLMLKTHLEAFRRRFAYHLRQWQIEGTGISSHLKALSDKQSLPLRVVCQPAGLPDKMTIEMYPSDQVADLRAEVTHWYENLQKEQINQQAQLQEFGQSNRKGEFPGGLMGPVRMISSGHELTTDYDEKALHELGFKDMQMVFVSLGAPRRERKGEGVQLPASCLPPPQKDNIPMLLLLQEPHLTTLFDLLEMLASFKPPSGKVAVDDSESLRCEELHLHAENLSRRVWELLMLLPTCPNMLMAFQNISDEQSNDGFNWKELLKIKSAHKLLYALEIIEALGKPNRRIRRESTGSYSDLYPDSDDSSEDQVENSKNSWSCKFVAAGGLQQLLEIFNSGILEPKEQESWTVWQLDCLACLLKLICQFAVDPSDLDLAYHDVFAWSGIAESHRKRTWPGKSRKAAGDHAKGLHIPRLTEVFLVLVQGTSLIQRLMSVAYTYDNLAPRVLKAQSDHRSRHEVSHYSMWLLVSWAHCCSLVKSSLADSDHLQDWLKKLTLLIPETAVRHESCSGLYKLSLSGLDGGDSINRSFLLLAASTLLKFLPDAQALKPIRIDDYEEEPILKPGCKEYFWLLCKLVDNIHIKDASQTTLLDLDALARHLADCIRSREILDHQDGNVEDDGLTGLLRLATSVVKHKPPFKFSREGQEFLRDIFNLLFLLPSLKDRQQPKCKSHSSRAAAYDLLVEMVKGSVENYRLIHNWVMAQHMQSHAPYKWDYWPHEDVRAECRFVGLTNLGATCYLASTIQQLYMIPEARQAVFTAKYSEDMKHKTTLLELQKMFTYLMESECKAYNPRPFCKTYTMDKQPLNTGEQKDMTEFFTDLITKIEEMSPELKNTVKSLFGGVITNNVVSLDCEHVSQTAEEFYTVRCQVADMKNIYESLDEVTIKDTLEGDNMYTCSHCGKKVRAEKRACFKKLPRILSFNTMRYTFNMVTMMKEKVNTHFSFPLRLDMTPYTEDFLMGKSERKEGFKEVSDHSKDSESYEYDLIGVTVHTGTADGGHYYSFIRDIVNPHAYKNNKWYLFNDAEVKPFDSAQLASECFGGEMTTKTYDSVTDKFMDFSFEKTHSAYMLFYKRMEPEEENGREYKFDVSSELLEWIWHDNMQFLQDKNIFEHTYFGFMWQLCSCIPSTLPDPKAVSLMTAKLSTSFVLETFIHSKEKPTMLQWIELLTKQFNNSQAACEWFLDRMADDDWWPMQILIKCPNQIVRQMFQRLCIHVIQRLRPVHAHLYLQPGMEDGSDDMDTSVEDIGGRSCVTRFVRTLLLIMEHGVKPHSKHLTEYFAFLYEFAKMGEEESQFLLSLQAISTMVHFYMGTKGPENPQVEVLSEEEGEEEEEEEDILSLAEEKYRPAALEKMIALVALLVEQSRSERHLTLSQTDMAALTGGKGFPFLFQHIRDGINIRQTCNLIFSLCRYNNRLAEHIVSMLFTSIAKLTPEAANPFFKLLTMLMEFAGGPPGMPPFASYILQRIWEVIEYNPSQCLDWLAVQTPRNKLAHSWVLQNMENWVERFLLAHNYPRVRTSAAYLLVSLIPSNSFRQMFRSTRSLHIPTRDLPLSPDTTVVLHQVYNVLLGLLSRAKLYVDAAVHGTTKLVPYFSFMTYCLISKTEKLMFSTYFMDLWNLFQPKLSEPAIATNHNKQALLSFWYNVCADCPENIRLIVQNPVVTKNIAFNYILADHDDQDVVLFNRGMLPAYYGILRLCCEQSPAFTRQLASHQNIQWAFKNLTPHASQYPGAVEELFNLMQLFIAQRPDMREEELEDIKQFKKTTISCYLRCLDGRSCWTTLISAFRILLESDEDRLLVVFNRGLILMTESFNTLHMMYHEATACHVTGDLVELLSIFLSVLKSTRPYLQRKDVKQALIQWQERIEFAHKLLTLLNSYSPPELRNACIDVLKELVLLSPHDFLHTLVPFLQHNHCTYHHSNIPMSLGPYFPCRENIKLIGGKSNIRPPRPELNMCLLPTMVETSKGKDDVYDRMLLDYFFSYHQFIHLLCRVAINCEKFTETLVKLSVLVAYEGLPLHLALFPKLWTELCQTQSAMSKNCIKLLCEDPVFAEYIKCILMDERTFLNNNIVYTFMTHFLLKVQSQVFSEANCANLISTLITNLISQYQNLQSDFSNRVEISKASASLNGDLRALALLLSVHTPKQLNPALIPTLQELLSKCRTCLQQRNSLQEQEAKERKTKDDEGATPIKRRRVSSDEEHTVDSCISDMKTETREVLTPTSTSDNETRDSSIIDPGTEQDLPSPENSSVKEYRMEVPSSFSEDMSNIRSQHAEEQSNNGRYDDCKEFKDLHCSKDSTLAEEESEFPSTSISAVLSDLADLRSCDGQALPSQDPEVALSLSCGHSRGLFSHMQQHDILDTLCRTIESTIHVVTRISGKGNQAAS

COc1ccc(CN(C)C(=O)CCl)cc1
inactive: USP34 -0.0886 | USP36 0.0384 | USP38 0.0505 | USP39 0.298 | USP4 -0.016
